Records with an inconclusive call do not appear. Entries that show only a call come without a potency. Activity calls are given as the source filed them. The call rests on the fitted dose curve; in most records, active means well fitted cell-killing curve with a large enough effect in the repeat runs; inconclusive means weak or mixed curves, or effect the other way; inactive means flat fitted curve, though single readings scatter.
Assay: qHTS RealTime-Glo MT Cell Viability Assay in HepG2 cells - 0 hour (AID 1224889); further: nearly all actives have a fitted effect of over 50% in size
Conditions: RealTime-Glo luminescence; series mostly up to 76.8 µM
Source text: U.S. Tox21 Program National Center for Advancing Translational Sciences [NCATS] NIH Chemical Genomics Center [NCGC] U.S. Environmental Protection Agency [EPA] National Institutes of Environmental Health Sciences [NIEHS] National Toxicology Program [NTP] U.S. Food and Drug Administration [FDA] Tox21 Assay Overview: Measure of cell viability is critical in the cell-base assay. Analysis of cell viability is necessary for the characterization of cell responses to cytotoxic drugs and environmental stress. A RealTime-Glo MT Cell Viability Assay to monitor cell viability in real time of continues cell culture during 40 hours of compound treatment was used to screen Tox21 10K library compounds in HepG2 cells. The RealTime-Glo MT Cell Viability Assay is a nonlytic, homogeneous, bioluminescent method to measure cell viability in real time using a simple, plate-based method. The assay involves adding NanoLuc luciferase and a cell-permeant prosubstrate to cells in culture. Viable cells reduce the proprietary prosubstrate to generate a substrate for NanoLuc luciferase. This substrate diffuses from cells into the surrounding culture medium, where it is rapidly used by the NanoLuc Enzyme to produce a luminescent signal. The signal correlates with the number of viable cells, making the assay well suited for cytotoxicity studies.
Tox21 Assay Protocol Summary: The mixture of HepG2 cell suspension and reagents were dispensed at 600cells/6 ul/well in 1536-well tissue culture treated black solid bottom plates using a Multidrop dispenser. After the assay plates were incubated at a 37 C/5% CO2 incubator for 5 hours, 23 nL of compounds dissolved in DMSO, positive and negative controls was transferred to the assay plate by a pintool work station. The plates were incubated at 37 C for 40 hours. The luminescence intensity were measured at 0h, 8h, 16h, 24h, 32h and 40h time points using ViewLux plate reader during compound treatment.
Potency means the concentration at half of the fitted maximal effect.

Compound	Potency
CC1(CN2CCC(n3c(=O)[nH]c4ccccc43)CC2)OCc2ccccc2-n2cccc21 (stereo not given)	inactive
c1ccc2sc(SN(C3CCCCC3)C3CCCCC3)nc2c1	inactive
CC1(C)S[C@@H]2[C@H](NC(=O)C(c3ccccc3)S(=O)(=O)O)C(=O)N2[C@H]1C(=O)O (stereo not given in full)	inactive
CO[C@]1(NC(=O)CSC(F)F)C(=O)N2C(C(=O)O)=C(CSc3nnnn3CCO)CO[C@H]21	inactive
CCCCCCCCCI	inactive
O=C(O)CCc1nc(-c2ccccc2)c(-c2ccccc2)o1	inactive
O=C(O)c1cccc(-c2noc(-c3ccccc3F)n2)c1	inactive
CCOC(=O)/C=C/C(=O)OCC	inactive
CC(=O)OCC(=O)NCCCOc1cccc(CN2CCCCC2)c1	inactive
C[C@]12CC[C@@H]3c4ccc(O)cc4CC[C@H]3[C@@H]1CC[C@@H]2OC(=O)CCC1CCCC1	inactive
Cc1ccc(OC(=O)c2ccccc2O)cc1	inactive
CCC(=O)C1CC(C(C)C)CC=C1C (stereo not given)	inactive
COc1cc(C(=O)NCCCCCC(=O)O)cc(OC)c1OC	inactive
CCN(CC)CCNC(=O)COc1ccc(OC)cc1	inactive
CC1(C)[C@@H](OC(=O)CCC(=O)O)CC[C@]2(C)[C@H]3C(=O)C=C4[C@@H]5C[C@@](C)(C(=O)O)CC[C@]5(C)CC[C@@]4(C)[C@]3(C)CC[C@@H]12	inactive
Brc1cc2ccccc2c2ccccc12	inactive
O=C1c2ccccc2C(=O)C1c1ccc(Br)cc1	inactive
CCCCCCCC/C=C\CCCCCCCCO	inactive
O=c1cc(-c2ccccc2)oc2ccc3ccccc3c12	inactive
C=C(C)CCCC(C)CCO (stereo not given)	inactive

Compound	Potency
Nc1nc2ccc([N+](=O)[O-])cc2s1	inactive
CC(=O)c1ccc([N+](=O)[O-])cc1	inactive
CC(C)(C)C(=O)C(=O)O	inactive
Nc1cccc2c1CN(C1CCC(=O)NC1=O)C2=O (stereo not given)	inactive
CCOC(=O)C1=C(C)NC(C)=C(C(=O)OC)C1c1cccc(Cl)c1Cl (stereo not given)	6.74 µM (active)
CCCCCCCCCCC(=O)O	inactive
CCC1CO1 (stereo not given)	inactive
O=[N+]([O-])c1ccc(O/N=C/c2cc(Br)c(O)c(Br)c2)c([N+](=O)[O-])c1	inactive
COC(=O)CS	inactive
O=Cc1c2ccccc2c(Cl)c2ccccc12	inactive
CCC=CC#N	inactive
Cc1cc(O)c(C)c(C)c1O	inactive
CN1CCCN=C1COC(=O)C(O)(c1ccccc1)C1CCCCC1 (stereo not given)	inactive
CC(=O)Nc1ccc(C)cc1C	inactive
CCOC(=O)c1ccc(OCCN2C[C@H](O)[C@@H](O)[C@H](O)[C@H]2CO)cc1	inactive
C[C@@H](O)[C@H]1C(=O)N2C(C(=O)O)=C([C@H]3CCCO3)S[C@H]12	inactive
CC(=O)N/N=C/c1ccc([N+](=O)[O-])o1	inactive
Cc1ccc2c(Br)cc(Br)c(O)c2n1	inactive
Cc1ccc(C(C)(C)O)cc1	inactive
O=C1c2ccccc2C(=O)c2c(O)c(O)cc(O)c21	inactive
